Sampled rows, rich in hits. Any-hit rate of the full collection: about 1.3%.
LANA DNA inh = inhibitors of KSHV C-LANA binding to DNA, primary screen, biochemical, fluorescence polarization, FAM-LBS DNA, MBP-C-LANA, single point. inhibition, % at 9 µM. actives 0.078% (n = 340,000);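 active = highest replicate inhibition at or above 60% at 9 µM, even if other replicates fall short; inactive = all replicates below 60% inhibition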;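 note: 0% = neutral control wells and 100% = 4 µM acridine orange control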
GLD-1 RNA inh = GLD-1/TGE RNA complex disruptors, primary screen, biochemical, fluorescence polarization | AID 2280, 2010 | actives 0.44% (n = 320,000) | purified GLD-1 + fluorescein TGE RNA | inhibition, % at 5.96 µM;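 active = percent inhibition above a per-plate cutoff, the plate mean of test compounds plus 3 SD, cut at about 30% in these data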;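 note: 0% = DMSO wells with GLD-1 and probe and 100% = wells lacking GLD-1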
Target sequence (Q17339 whole entry, looked up): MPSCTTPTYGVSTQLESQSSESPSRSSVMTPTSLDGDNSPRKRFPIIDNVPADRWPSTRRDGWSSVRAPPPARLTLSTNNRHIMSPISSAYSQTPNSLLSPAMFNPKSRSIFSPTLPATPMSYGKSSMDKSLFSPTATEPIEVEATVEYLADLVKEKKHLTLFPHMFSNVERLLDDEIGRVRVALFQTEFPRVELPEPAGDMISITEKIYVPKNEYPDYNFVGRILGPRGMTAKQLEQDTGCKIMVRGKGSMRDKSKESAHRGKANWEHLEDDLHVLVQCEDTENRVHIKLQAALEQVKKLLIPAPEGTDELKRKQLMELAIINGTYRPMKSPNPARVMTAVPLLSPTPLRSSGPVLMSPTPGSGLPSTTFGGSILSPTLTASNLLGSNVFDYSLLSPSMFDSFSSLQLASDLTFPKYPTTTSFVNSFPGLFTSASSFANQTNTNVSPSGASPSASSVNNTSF
E coli Lon inh = inhibitors of E. coli Lon protease, primary screen, biochemical, fluorescence polarization; inhibition, % at 7.94 µM; P0A9M0; purified E. coli Lon protease; actives 0.42% (n = 360,000); in the data active = inhibition above about 13%, passing the limit was not always enough;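 note: 0% = enzyme with probe and DMSO and 100% = no enzyme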
Keap1 Nrf2 FP = Keap1-Nrf2 protein-protein interaction inhibitors, primary screen, biochemical, fluorescence polarization, single point; Kelch-like ECH-associated protein 1 (Homo sapiens), Q14145; Keap1 Kelch-Nrf2 peptide fluorescence polarization, 1536-well; inhibition, % at 9.4 µM; actives 0.15% (n = 340,000); AID 504523, 2011; in the data active = inhibition above about 12%;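 note: human Keap1 Kelch domain with fluorescein labeled Nrf2 9mer peptide probe; 0% = neutral control wells and 100% = peptide positive control; higher means more block of Keap1 binding to Nrf2 peptide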
BCLXL inh = inhibitors of human Bcl-xL, primary screen, biochemical, fluorescence polarization, HTS. AID 2129, 2009. GST-Bcl-xL / FITC-Bim BH3 peptide fluorescence polarization. actives 0.7% (n = 320,000). Bcl-2-like protein 1 (Homo sapiens), Q07817. inhibition, % at 10.9 µM;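 active = inhibition above the mean of all tested compounds plus 3 SD, cutoff set per campaign, cut at about 30% in these data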;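 note: 0% = DMSO wells and 100% = unlabeled Bim-BH3 peptide competitor; inhibitors lower millipolarization by displacing the labeled peptide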
MCL1 BIM primary = inhibitors of MCL1 binding to BIM-BH3, primary screen, biochemical, fluorescence polarization. GST-MCL1 / FITC-Bim-BH3 fluorescence polarization. actives 0.68% (n = 320,000). inhibition, % at 10.9 µM. Induced myeloid leukemia cell differentiation protein Mcl-1 (Homo sapiens), Q07820;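 active = inhibition above the mean inhibition of all tested compounds plus 3 SD, set per campaign, cut at about 40% in these data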;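 note: 0% = DMSO wells and 100% = unlabeled Bim-BH3 peptide control; higher means more loss of mP so more displacement of Bim peptide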
Bcl-xL conf = Bcl-xL inhibitors blocking Bim BH3 binding, confirmation, counter-screen for MCL1 inhibitor project, biochemical, fluorescence polarization | shares compounds with MCL1 BIM primary | GST-Bcl-xL / FITC-Bim BH3 peptide FP binding | inhibition, % at 10.9 µM | actives 54% (n = 1,700) | AID 2166, 2009;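 active = inhibition above a cutoff equal to the mean inhibition of all tested compounds plus 3 SD, cut at about 30% in these data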;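 note: 0% = DMSO wells and 100% = unlabeled Bim BH3 control peptide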
MCL1 inh confirm = inhibitors of MCL1 binding to BIM-BH3, confirmation, biochemical, fluorescence polarization, triplicate | shares compounds with MCL1 BIM primary | GST-MCL1 / FITC-Bim-BH3 fluorescence polarization | inhibition, % at 10.9 µM | actives 61% (n = 1,700) | AID 2168, 2009;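 active = inhibition above the average of all tested compounds plus 3 SD, cut at about 40% in these data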;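 note: 0% = DMSO wells and 100% = unlabeled Bim-BH3 control peptide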
GLD1 RNA confirm = GLD-1/TGE RNA binding inhibitors, retest, confirmation, biochemical, fluorescence polarization, triplicate | GLD-1/FL-TGE RNA fluorescence polarization | actives 10% (n = 550) | AID 2459, 2010 | shares compounds with GLD-1 RNA inh | inhibition, % at 5.96 µM;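 active = average inhibition across triplicates above the hit cutoff set in the primary screen, cut at about 32% in these data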;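 note: 0% = GLD-1 with RNA probe and DMSO and 100% = wells lacking GLD-1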
Keap1 Kelch bind = Keap1 Kelch domain binders by thermal stabilisation, dose response, biophysical, thermal shift, RT-PCR instrument, cherry-pick; shares compounds with Keap1 Nrf2 FP; delta Tm; active compounds read high; max delta Tm, degrees C; actives 8% (n = 400); AID 651823, 2012; in the data active = max delta Tm above about 0.48 degrees C
E coli Lon conf = E. coli Lon protease inhibitor retest, confirmation, biochemical, fluorescence polarization; shares compounds with E coli Lon inh; purified E. coli Lon; inhibition, % at 7.94 µM; actives 31% (n = 1,400); AID 602230, 2012; in the data active = inhibition above about 16%;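 note: 0% = enzyme with probe and DMSO and 100% = no enzyme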
* hit, by the source's call; x = not tested or not shown; + = active, no number.

SMILES	LANA DNA inh	GLD-1 RNA inh	E coli Lon inh	Keap1 Nrf2 FP	BCLXL inh	MCL1 BIM primary	Bcl-xL conf	MCL1 inh confirm	E coli Lon conf	others
CCOC(=O)c1cc(N2CCCCC2)nc2ccccc12	-1	x	3	-6	x	x	x	x	x
Cc1ccc[n+](-c2nc([O-])sc2C=O)c1	83*	156*	92*	63*	173*	+	169*	+	148*
Clc1ccccc1C1=CC(c2ccco2)n2ncnc2N1 (stereo unspecified)	13	21	31*	2	49*	50*	34*	44*	-4
Cc1cc2ncn(-c3ncccc3[N+](=O)[O-])c2cc1C	0	80*	25*	1	85*	102*	23	34	1
O=C(NCc1ccccn1)c1ccc(CS(=O)(=O)Cc2ccc(Cl)cc2)o1	4	14	-4	-2	16	13	x	x	x
Cc1cn(CC(=O)N2CCN(c3ccccn3)CC2)c(=O)[nH]c1=O	-1	x	-6	0	x	x	x	x	x
Cc1ccccc1N1C(=O)c2cccc3c(N(C)CCO)ccc(c23)C1=O	57	167*	124*	14*	181*	+	121*	157*	84*	Keap1 Kelch bind=-0.02
c1ccc2c(c1)CCCN2Cc1nnnn1CC1CCCO1 (stereo unspecified)	31	107*	73*	20*	162*	196*	102*	124*	35*	Keap1 Kelch bind=-0.19
C=CCNc1nc(N2CCCCC2)c(C#N)c2c1CN(Cc1ccccc1)CC2	-1	10	2	-5	6	4	x	x	x
CC(=O)Nc1ccc(S(=O)(=O)Nc2nc3ccccc3nc2Sc2nncn2C)cc1	15	37*	19*	6	78*	78*	41*	47*	14
CCOC(=O)C1CCN(c2nc3cc(OC)ccc3cc2C#N)CC1	1	13	-7	1	24	9	x	x	x
Cc1nnc(SC(C)C(=O)Nc2c(C)n(C)n(-c3ccccc3)c2=O)n1N (stereo unspecified)	0	7	-9	0	-18	-8	x	x	x
CCOC(=O)C1C(C(=O)OCC)C(C)(C)C1N(C)C (stereo unspecified)	x	x	12	x	x	x	x	x	x
COc1ccc(CCNC(=O)COC(=O)C2=NNC(=O)CC2)cc1	x	x	2	x	x	x	x	x	x
Cc1[nH]c2ccccc2c1C(=O)C(C)OC(=O)c1ccccc1NCCO (stereo unspecified)	0	45*	0	0	4	-1	x	x	x	GLD1 RNA confirm=-1
CN1CCN(c2nc3nonc3nc2N2CCN(C)CC2)CC1	4	35*	8	2	33*	29	x	x	x	GLD1 RNA confirm=4
Cc1ccc(NC(=O)CS(=O)CC(=O)Nc2ccccc2-c2ccc(C)o2)cc1 (stereo unspecified)	0	66*	114*	2	72*	88*	10	9	0	GLD1 RNA confirm=6
O=c1c2ccccc2[nH]c2ccc(O)cc12	25	108*	84*	-3	74*	89*	98*	145*	71*
Cc1c(O)nc(SCC(=O)Nc2nccs2)n(-c2ccccc2F)c1=O	2	x	-1	1	x	x	x	x	x
COc1cc(NC(=O)c2cccc3c(-c4cnn(C)c4)coc23)cc(OC)c1OC	x	x	5	x	x	x	x	x	x
CCOC(=O)c1c(-c2ccccc2)oc2cc(CN(C)C)c(O)c(CN(C)C)c12	2	37*	-12	4	35*	49*	x	x	x	GLD1 RNA confirm=7
CCOc1ccc(C(=O)n2cnnc2N)cc1	1	35*	2	2	-1	-8	x	x	x	GLD1 RNA confirm=4
O=c1cc(CN2CCCc3ccccc32)nc2sccn12	43	-9	39*	58*	199*	+	134*	166*	86*	Keap1 Kelch bind=0.01
O=C1c2cccc3c(O)ccc(c23)C(=O)N1Cc1ccccc1	92*	+	+	7	+	+	+	+	+
O=C1C(Cl)=C(N2CCN(Cc3ccccc3)CC2)C(=O)N1Cc1ccccc1	4	34*	36*	-3	57*	56*	7	4	0	GLD1 RNA confirm=7
CSc1ccccc1CNC(=O)C1(C)CCCN1CC(C)C (stereo unspecified)	x	x	0	x	x	x	x	x	x
COc1ccc(CCN(C)C(=S)Nc2ccc(SC(F)F)cc2)cc1OC	1	-3	15	-5	3	8	x	x	x
CCCC(=O)N1CCC1(C)C(=O)Nc1cc(C)ccc1C (stereo unspecified)	x	x	0	x	x	x	x	x	x
O=C(/C=C/Nc1cccc(O)c1)c1ccccc1	0	2	-14	-1	16	10	x	x	x

From PubChem BioAssay
